In PubChem BioAssay (EPA / NIEHS):
Inconclusive results are not listed. Active and inactive are the calls of the source. Rule for the calls, unless noted: active = hit-call score of the fitted dose curve at least 0.9, where 1 is the maximum; inactive = score below 0.9.

Key:
[1] = ACEA_ER_80hr: ACEA Biosciences xCELLigence Real-Time Cell Analysis on Estrogen Receptor Agonism for Proliferation (AID 2282667; active = hit-call score of the fitted dose curve at least 0.9, where 1 is the maximum); details: T47D proliferation, impedance (xCELLigence), 80 h
Summary of the method: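 Impedance readout (RT-CES) of T47D proliferation at 80 h post-dose; gain of signal vs DMSO baseline. Compounds: 8 conc, 1:4 serial, top 100 uM final, ≤0.5% DMSO; biological duplicate.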

[2] = ATG_CRE_CIS: Attagene CIS-FACTORIAL HepG2 Assay for human cAMP Responsive Element (CRE) binding protein 3 (AID 2282926); details: HepG2 CRE cis-reporter, Attagene multiplexed mRNA; actives raise or lower the signal
Summary of the method: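 Readout: fluorescently labelled reporter transcripts resolved by capillary electrophoresis after RT-PCR, taken 24 h post-dosing in transfected HepG2. Endogenous transcription factor activity drives each cis-element reporter; gain or loss of signal fitted relative to DMSO control.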

[3] = ATG_CMV_CIS: Attagene CIS-FACTORIAL HepG2 Assay for human CMV (Internal Marker) (AID 2282928); details: HepG2 CMV promoter reporter, transcription factor profiling; actives raise or lower the signal;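 note: endpoint acts as a background internal control marker rather than a target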
Summary of the method: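 Reporter transcripts from transfected HepG2 cells are isolated after 24 h of chemical dosing, reverse-transcribed and amplified. Fragments labeled with 6-FAM are cut with HpaI and quantified by capillary electrophoresis; DMSO defines baseline.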

[4] = molecular target: Aryl hydrocarbon receptor (Homo sapiens) (UniProt P35869); assay: ATG_Ahr_CIS: Attagene CIS-FACTORIAL HepG2 Assay for human Aryl Hydrocarbon Receptor (Ahr) (AID 2282930); details: HepG2 AhR cis-factorial reporter transcription; actives raise or lower the signal
Summary of the method: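 Values derive from bidirectional fitting against DMSO negative control. Underlying signal: cis-element reporter mRNA in transiently transfected HepG2, harvested 24 h post-dose and measured by RT-PCR plus capillary electrophoresis.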

[5] = ATG_BRE_CIS: Attagene CIS-FACTORIAL HepG2 Assay for human Bone Morphogenetic Protein (BMP) Response Element (BRE) (AID 2282933); details: HepG2 BMP response element reporter, Attagene transcription factor profiling; actives raise or lower the signal
Summary of the method: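 Fluorescence-labelled reporter cDNA fragments, separated by capillary electrophoresis, gave the signal for this component of a 52-readout multiplex. HepG2 cells were transfected, exposed to chemicals for 24 h, and compared with DMSO using bidirectional fitting.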

[6] = molecular target: Retinoic acid receptor alpha (Homo sapiens) (UniProt P10276); assay: ATG_DR5_RAR_CIS: Attagene CIS-FACTORIAL HepG2 Assay for human Retinoic Acid Receptor Alpha (RARE), DR5 submotif (AID 2282934); details: HepG2 Attagene cis-factorial RARE DR5 reporter, mRNA; actives raise or lower the signal;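 for AC50: reporter responds to endogenous RAR alpha beta and gamma in HepG2 not RARA alone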
Summary of the method: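 Endpoint fitted in both directions relative to DMSO as negative control. It reflects DR5 cis-element reporter mRNA induction in transiently transfected HepG2 cells, measured 24 h after dosing through RT-PCR and fluorescent capillary electrophoresis.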

[7] = molecular target: Transcription factor E2F1 (Homo sapiens) (UniProt Q01094); assay: ATG_E2F_CIS: Attagene CIS-FACTORIAL HepG2 Assay for human E2F Transcription Factor 1 (AID 2282935); details: HepG2 Attagene cis-reporter, E2F reporter RNA transcripts; actives raise or lower the signal
Summary of the method: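 First, HepG2 cells were transfected with reporter transcription units. Next, they were dosed for 24 h. Then RNA was isolated, converted to cDNA, PCR-amplified, FAM-labeled, HpaI-digested and analyzed by capillary electrophoresis.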

[8] = ATG_E_Box_CIS: Attagene CIS-FACTORIAL HepG2 Assay for human Enhancer Box (E-box) (AID 2282936); details: HepG2 E-box cis-reporter transcription, actives raise or lower the signal
Summary of the method: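 Endogenous transcription factor activity was sensed in human HepG2 liver cells through transfected cis-promoter reporter units. After 24 h of dosing, total RNA was reverse-transcribed and reporter cDNA resolved by capillary electrophoresis.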

[9] = ATG_M_61_CIS: Attagene CIS-FACTORIAL HepG2 Assay for M61 Transcription Factor (Internal Marker) (AID 2282937); details: HepG2 Attagene CIS-FACTORIAL M61 internal marker reporter; actives raise or lower the signal
Summary of the method: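 Background-control endpoint: HepG2 cells with cis-regulated reporter constructs, 24 h exposure, reporter mRNA detected via fluorescent primer extension and capillary electrophoresis; values from bidirectional fitting with DMSO baseline.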

[10] = ATG_EGR_CIS: Attagene CIS-FACTORIAL HepG2 Assay for human Early Growth Response 1 (EGR1) (AID 2282938); details: HepG2 Attagene CIS-FACTORIAL EGR reporter mRNA; actives raise or lower the signal
Summary of the method: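 Endpoint derived by bidirectional fitting versus DMSO vehicle. Method: cis-promoter reporter units transfected into HepG2, 24 h dosing, RNA isolation, RT-PCR with 6-FAM primer extension and HpaI digestion, then capillary electrophoresis fluorescence detection.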

[11] = ATG_M_19_CIS: Attagene CIS-FACTORIAL HepG2 Assay for M19 Transcription Factor (Internal Marker) (AID 2282939); details: HepG2 Attagene CIS-FACTORIAL M19 internal marker reporter; actives raise or lower the signal
Summary of the method: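 HepG2, MRTU transient transfection, 24 h dosing. Total RNA → RT-PCR → 6-FAM primer extension → HpaI digest → CE fluorescence. Bidirectional curve fit, DMSO negative control.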

[12] = ATG_ERE_CIS: Attagene CIS-FACTORIAL HepG2 Assay for Estrogen Response Element (ERE) (AID 2282940); details: HepG2 ERE cis-reporter, Attagene RNA transcript; actives raise or lower the signal
Summary of the method: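 After a 24 h chemical treatment, RNA from reporter-transfected HepG2 cells is reverse-transcribed, PCR-amplified and fluorescently labelled. Fragments separated by capillary electrophoresis give reporter signal; DMSO serves as negative control.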

[13] = ATG_Ets_CIS: Attagene CIS-FACTORIAL HepG2 Assay for human Erythroblast Transformation Specific (ETS) (AID 2282941); details: HepG2 ETS cis-reporter transcription, actives raise or lower the signal
Summary of the method: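 Bidirectional fit versus DMSO of reporter mRNA signal, detected by RT-PCR and capillary electrophoresis in HepG2 cells transiently transfected with cis-element reporters and dosed 24 h.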

[14] = molecular target: Hepatocyte nuclear factor 3-beta (Homo sapiens) (UniProt Q9Y261); assay: ATG_FoxA2_CIS: Attagene CIS-FACTORIAL HepG2 Assay for human Forkhead box A2 (FOXA2) (AID 2282942); details: HepG2 cis-reporter transcription factor activity, 24 h; actives raise or lower the signal
Summary of the method: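 Measured: reporter mRNA induction or loss in HepG2 transiently carrying multiple cis-regulated reporter units, 24 h after dosing. Quantified by RT-PCR plus capillary electrophoresis, normalised to DMSO.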

[15] = ATG_GATA_CIS: Attagene CIS-FACTORIAL HepG2 Assay for human GATA Binding Protein (AID 2282944); details: HepG2 GATA cis-element reporter, Attagene multiplex mRNA; actives raise or lower the signal
Summary of the method: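 Cells: HepG2, transiently transfected with cis-regulated reporter transcription units. Exposure: 24 h. Detection: RT-PCR plus capillary electrophoresis of FAM-labeled fragments. Analysis: bidirectional, DMSO as baseline.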

[16] = ATG_DR4_LXR_CIS: Attagene CIS-FACTORIAL HepG2 Assay for human Liver X Receptor (LXR), DR4 submotif (AID 2282929); details: HepG2 Attagene DR4 cis-reporter, mRNA transcription; actives raise or lower the signal
Summary of the method: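 DR4 cis-reporter in HepG2, 24 h exposure. Detection: RT-PCR, 6-FAM labelling, CE fragment analysis. Endpoint fitted bidirectionally, DMSO = baseline.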

[17] = ATG_AP_1_CIS: Attagene CIS-FACTORIAL HepG2 Assay for human Activator Protein 1 (AP-1) (AID 2282931); details: HepG2 Attagene cis-factorial AP-1 reporter mRNA; actives raise or lower the signal
Summary of the method: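 Cis-regulated reporter units transiently expressed in HepG2 report endogenous transcription-factor activity. Signal: reporter mRNA at 24 h, via RT-PCR and fluorescent capillary electrophoresis. Endpoint derived by bidirectional fitting, DMSO as negative control.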

[18] = ATG_AP_2_CIS: Attagene CIS-FACTORIAL HepG2 Assay for human Activator Protein 2 (AP-2) (AID 2282932); details: HepG2 AP-2 cis-reporter, Attagene transcription factor profiling; actives raise or lower the signal
Summary of the method: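 Cells (HepG2) transfected with promoter-driven reporter constructs, treated 24 h. Total RNA reverse-transcribed, reporter cDNA PCR-amplified, FAM-labelled by primer extension, digested, resolved by capillary electrophoresis. Activity fitted both directions versus DMSO.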

[19] = ATG_FoxO_CIS: Attagene CIS-FACTORIAL HepG2 Assay for human Forkhead box O (FoxO) (AID 2282943); details: HepG2 Attagene cis-reporter, FoxO element, mRNA; actives raise or lower the signal
Summary of the method: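 Values reflect reporter mRNA induction or loss in HepG2 cells 24 h post-dosing, fitted bidirectionally with DMSO as negative control and baseline. Detection used RT-PCR and fluorescence capillary electrophoresis.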

Measured: AC50

Aryl hydrocarbon receptor (Homo sapiens), sequence (P35869 whole entry, looked up): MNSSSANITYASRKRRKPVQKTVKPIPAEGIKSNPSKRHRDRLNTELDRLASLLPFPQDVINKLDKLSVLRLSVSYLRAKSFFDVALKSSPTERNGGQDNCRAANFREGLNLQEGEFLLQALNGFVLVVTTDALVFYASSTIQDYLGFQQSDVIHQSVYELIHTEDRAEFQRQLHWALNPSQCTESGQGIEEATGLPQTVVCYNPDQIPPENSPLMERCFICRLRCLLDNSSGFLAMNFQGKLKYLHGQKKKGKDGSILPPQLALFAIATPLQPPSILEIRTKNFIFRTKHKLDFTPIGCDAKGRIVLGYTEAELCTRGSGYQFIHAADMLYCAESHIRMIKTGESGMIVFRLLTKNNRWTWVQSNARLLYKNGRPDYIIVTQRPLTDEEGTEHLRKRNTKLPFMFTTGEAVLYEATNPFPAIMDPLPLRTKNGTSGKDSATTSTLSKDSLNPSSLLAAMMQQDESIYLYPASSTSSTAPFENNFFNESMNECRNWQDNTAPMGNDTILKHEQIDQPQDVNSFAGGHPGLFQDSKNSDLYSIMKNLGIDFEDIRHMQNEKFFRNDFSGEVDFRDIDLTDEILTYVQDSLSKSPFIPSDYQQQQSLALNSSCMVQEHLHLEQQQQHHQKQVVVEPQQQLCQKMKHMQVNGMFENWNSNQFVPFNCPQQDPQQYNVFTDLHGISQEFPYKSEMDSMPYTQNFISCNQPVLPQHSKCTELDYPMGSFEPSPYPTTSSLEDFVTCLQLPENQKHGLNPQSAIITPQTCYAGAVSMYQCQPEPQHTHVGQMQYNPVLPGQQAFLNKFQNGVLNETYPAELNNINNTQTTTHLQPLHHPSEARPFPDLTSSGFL
Transcription factor E2F1 (Homo sapiens), sequence (Q01094 whole entry, looked up): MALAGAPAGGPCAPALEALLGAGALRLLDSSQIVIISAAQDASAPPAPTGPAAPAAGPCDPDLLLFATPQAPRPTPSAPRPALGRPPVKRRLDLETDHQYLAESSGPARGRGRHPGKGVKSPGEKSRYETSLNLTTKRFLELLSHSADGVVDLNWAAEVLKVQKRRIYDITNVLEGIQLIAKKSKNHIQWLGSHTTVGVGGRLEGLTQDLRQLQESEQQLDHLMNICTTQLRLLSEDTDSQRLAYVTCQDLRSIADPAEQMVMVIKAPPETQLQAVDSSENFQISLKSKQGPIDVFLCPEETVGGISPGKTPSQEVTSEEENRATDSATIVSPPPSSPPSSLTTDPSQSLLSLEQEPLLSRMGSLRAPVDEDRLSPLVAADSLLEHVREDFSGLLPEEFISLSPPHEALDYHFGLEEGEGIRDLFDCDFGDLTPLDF
Hepatocyte nuclear factor 3-beta (Homo sapiens), sequence (Q9Y261 whole entry, looked up): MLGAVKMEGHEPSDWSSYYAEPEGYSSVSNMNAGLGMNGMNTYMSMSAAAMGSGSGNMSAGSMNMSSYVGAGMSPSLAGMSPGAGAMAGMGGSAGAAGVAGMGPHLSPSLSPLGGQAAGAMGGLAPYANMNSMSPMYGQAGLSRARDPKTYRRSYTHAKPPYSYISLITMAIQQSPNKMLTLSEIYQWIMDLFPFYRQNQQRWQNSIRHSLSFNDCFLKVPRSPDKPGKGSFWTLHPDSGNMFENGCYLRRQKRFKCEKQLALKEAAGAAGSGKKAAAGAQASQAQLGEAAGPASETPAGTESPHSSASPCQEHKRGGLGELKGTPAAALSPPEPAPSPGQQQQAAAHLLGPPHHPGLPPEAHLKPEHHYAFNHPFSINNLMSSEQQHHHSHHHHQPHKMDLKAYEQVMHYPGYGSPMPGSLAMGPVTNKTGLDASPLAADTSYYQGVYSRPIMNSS
Retinoic acid receptor alpha (Homo sapiens), sequence (P10276 whole entry, looked up): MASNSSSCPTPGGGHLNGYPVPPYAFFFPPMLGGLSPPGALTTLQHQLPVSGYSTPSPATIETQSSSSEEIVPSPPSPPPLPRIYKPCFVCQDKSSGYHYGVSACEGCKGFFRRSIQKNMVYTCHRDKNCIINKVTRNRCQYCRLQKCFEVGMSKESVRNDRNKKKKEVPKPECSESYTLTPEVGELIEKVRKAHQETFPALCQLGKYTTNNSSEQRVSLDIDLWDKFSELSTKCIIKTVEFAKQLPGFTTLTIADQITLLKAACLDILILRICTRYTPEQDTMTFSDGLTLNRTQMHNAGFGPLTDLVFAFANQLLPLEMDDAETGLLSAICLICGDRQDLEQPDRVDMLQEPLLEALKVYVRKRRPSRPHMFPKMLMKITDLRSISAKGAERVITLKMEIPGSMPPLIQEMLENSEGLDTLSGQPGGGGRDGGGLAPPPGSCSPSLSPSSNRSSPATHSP

C=CC(=O)OCCCCCCOC(=O)C=C
inactive: [2] | [4] | [6] | [7] | [9] | [11] | [12] | [13] | [14] | [15]
active: [1] 10.5 µM | [3] 56.6 µM | [5] 24.5 µM | [8] 100 µM | [10] 66.6 µM

c1ccc2sc(SSN3CCOCC3)nc2c1
inactive: [1] | [5] | [7] | [8] | [9] | [11] | [12] | [13] | [14] | [15]
active: [2] 146 µM | [3] 64 µM | [16] 100 µM | [4] 3.45 µM | [17] 43.2 µM | [18] 64.8 µM | [6] 170 µM | [10] 100 µM | [19] 158 µM

COC(OC)(C(=O)c1ccccc1)c1ccccc1
inactive: [1] | [2] | [3] | [4] | [17] | [5] | [6] | [7] | [8] | [11] | [13] | [14] | [19] | [15]
active: [16] 49.8 µM | [10] 35.1 µM | [12] 2.01 µM

CCCCCCCCCCCC(=O)N(C)CC(=O)O
inactive: [1] | [2] | [4] | [17] | [18] | [5] | [6] | [7] | [8] | [10] | [11] | [13] | [14] | [19] | [15]
active: [3] 97.5 µM | [16] 97.5 µM | [12] 14.3 µM

CC(=O)C(C)C
inactive: [1] | [2] | [3] | [16] | [4] | [17] | [18] | [5] | [6] | [7] | [8] | [9] | [10] | [11] | [12] | [13] | [14] | [19] | [15]

C=CC(=O)OCCCCCCCC(C)C
inactive: [1] | [3] | [4] | [17] | [18] | [5] | [7] | [9] | [10] | [11] | [13] | [14] | [19] | [15]
active: [2] 77.2 µM | [16] 160 µM | [6] 70.5 µM | [8] 157 µM | [12] 100 µM

CCCCCCC=O
inactive: [2] | [3] | [16] | [4] | [17] | [6] | [7] | [10] | [11] | [13] | [14] | [19] | [15]
active: [1] 10.9 µM | [12] 26.7 µM

CC(CC(C)C)=NO
inactive: [1] | [2] | [3] | [16] | [4] | [17] | [18] | [5] | [6] | [7] | [8] | [10] | [11] | [12] | [13] | [14] | [19] | [15]

CCc1cccc(C)c1N(C(=O)CS(=O)(=O)O)C(C)COC (stereo not given)
inactive: [1] | [2] | [3] | [16] | [4] | [17] | [18] | [5] | [6] | [7] | [8] | [9] | [10] | [11] | [13] | [14] | [19] | [15]
active: [12] 27.5 µM

CCC1(C)C(=O)N(Cl)C(=O)N1Cl (stereo not given)
active: [2] 27.6 µM | [17] 67.4 µM
inactive: [1] | [3] | [4] | [18] | [5] | [6] | [7] | [8] | [9] | [11] | [12] | [14] | [15]

COc1ccc(-c2coc3cc(O)cc(O)c3c2=O)cc1
inactive: [2] | [16] | [18] | [6] | [7] | [9] | [10] | [11] | [13] | [14] | [19] | [15]
active: [1] 0.673 µM | [3] 21.6 µM | [4] 27 µM | [17] 64 µM | [5] 67.2 µM | [12] 0.397 µM

CC(C)c1ccc2ncccc2c1
inactive: [1] | [2] | [17] | [18] | [7] | [8] | [10] | [11] | [12] | [13] | [14] | [19] | [15]
active: [3] 53.5 µM

N#Cc1ccc(C2CCCc3cncn32)cc1 (stereo not given)
inactive: [2] | [3] | [16] | [17] | [5] | [6] | [7] | [8] | [9] | [10] | [11] | [13] | [14] | [19] | [15]
active: [1] 0.829 µM | [12] 25.4 µM

CC1(C)C(=O)N(CO)C(=O)N1CO
inactive: [1] | [2] | [3] | [16] | [4] | [18] | [5] | [6] | [7] | [9] | [10] | [11] | [12] | [13] | [14] | [19] | [15]
